This passage reports Potency results from PubChem BioAssay (NCATS).

SMILES strings stand for the structures. Results filed as inconclusive are left out. Where a call stands in place of a potency, no number is given. Active and inactive are the calls of the source. The call rests on the fitted dose curve; in most records, active means well fitted curve in the direction sought with a large enough effect; inconclusive means small, poorly fitted or top-dose-only effect, or another doubt; inactive means no such curve, though single readings can be large; an effect the other way counts as inactive or inconclusive.

For assay [1], the target named is Aldehyde dehydrogenase, mitochondrial (Homo sapiens) (UniProt P05091). Briefly: qHTS for Inhibitors of the Aldehyde Dehydrogenase Family (ALDH2) Primary screen (AID 2061308). Further: nearly all actives have a fitted effect of over 55% in size. Background: In qHTS, concentration-response curves come from the screen itself.
Assay [2] has as its target Retinaldehyde dehydrogenase 3 (Homo sapiens) (UniProt P47895). The experiment in a line: qHTS for Inhibitors of the Aldehyde Dehydrogenase Family (ALDH1A3) Primary screen (AID 2061315).

Consider `Cc1ccsc1CNc1ncnc2ccc(-c3c(C)noc3C)cc12`, for which the Potency entry in assay [1] and in assay [2] was “inactive” throughout.

Take `Cc1nc(Nc2ccccc2)c2nc(-c3ccccc3)n(CCCN3CCCCC3C)c2n1` (centres undefined): the Potency result in assay [1] and in assay [2] was “inactive” each time.

With `CCOC(=O)CCCC(=O)Nc1ncnc2c1C(c1ccccc1)c1c(ccc3ccccc13)O2` (centres undefined), the Potency entry in assay [1] and in assay [2] was “inactive” in each case.

`CCCCCCCCn1cc(CN(CC)CC)c2cc(-c3cnc(N)nc3)ccc21`: the Potency entry in assay [1] and in assay [2] was “inactive” throughout.

As for `Brc1ccc(-c2csc(N3CCNCC3)n2)cc1`, the Potency entry in assay [1] and in assay [2] was “inactive” in each case.

As to `O=S(=O)(Nc1nc(-c2ccccc2C(F)(F)F)nc2ccccc12)c1ccc(-c2ccnc(C(F)(F)F)c2)cc1`, the Potency result in assay [1] and in assay [2] was “inactive” in each case.

For the molecule `O=C1CCc2cc(S(=O)(=O)Nc3cccc(C(F)(F)F)c3)ccc2N1`, the Potency entry in assay [1] and in assay [2] was “inactive” each time.

Take `C[C@H]1CC[C@@]2(OC1)O[C@H]1CC3[C@@H]4CC[C@@H]5C[C@@H](O[C@@H]6O[C@H](CO)[C@@H](O[C@@H]7O[C@@H](C)[C@H](O)[C@@H](O)[C@H]7O)[C@H](O)[C@H]6O[C@@H]6O[C@H](CO)[C@@H](O)[C@H](O)[C@H]6O)CC[C@]5(C)C4CC[C@]3(C)[C@H]1[C@@H]2C` (some centres undefined): the Potency entry in assay [1] and in assay [2] was “inactive” each time.

With `COc1ccc2c(c1)CN(C(=O)CCN1CCC(Cc3ccccc3)CC1)CCS2`, the Potency result in assay [1] and in assay [2] was “inactive” each time.

On to `CCCn1c(C)nc2c(N(C)CCN(C)C)nc(C)nc21`, for which the Potency entry in assay [1] and in assay [2] was “inactive” throughout.

As to `Cc1csc(CNc2ncnc3ccc(-c4ccc5c(c4)OCCO5)cc23)c1`, the Potency result in assay [1] and in assay [2] was “inactive” each time.

For the molecule `C[C@@H](NC(c1ccc(F)cc1)c1ccc2cccnc2c1O)c1ccccc1` (some centres undefined), the Potency result in assay [1] and in assay [2] was “inactive” throughout.

As to `CN(C)C(=O)C1CCN(c2nc(-c3ccc(Br)cc3)cs2)CC1`, the Potency result in assay [1] and in assay [2] was “inactive” each time.

Consider `NC(=O)C1CCN(c2nc(-c3ccccc3C(F)(F)F)cs2)CC1`, for which the Potency entry in assay [1] and in assay [2] was “inactive” each time.

On to `O=c1[nH]cnc2c1ncn2[C@H]1CC[C@@H](CO)O1`, for which the Potency result in assay [1] and in assay [2] was “inactive” throughout.

With `O=C(Cn1cc(CNC(=O)C2CCCCC2)nn1)Nc1cc(C(F)(F)F)ccc1Cl`, the Potency entry in assay [1] and in assay [2] was “inactive” in each case.

Turning to `Cc1cccc(-n2cnc3cc(C(=O)N4CCC(N5CCOCC5)CC4)ccc32)c1`, the Potency result in assay [1] and in assay [2] was “inactive” each time.

Regarding `Cc1nc(NC2CCCCC2)c2nc(-c3ccccc3)n(C(C)CN(C)C)c2n1` (centres undefined), the Potency result in assay [1] and in assay [2] was “inactive” in each case.

Regarding `Cc1cc(C)nc(NC(=S)N2CCN(c3ncccn3)CC2)c1`, the Potency result in assay [1] and in assay [2] was “inactive” in each case.

Consider `Cn1c2cc(C=O)sc2c2cnn(Cc3ccccc3F)c(=O)c21`, for which the Potency result in assay [1] and in assay [2] was “inactive” in each case.

For the molecule `O=C(NCCCc1ccccc1)C1CCN(c2nc(-c3ccc(Br)cc3)cs2)CC1`, the Potency result in assay [1] and in assay [2] was “inactive” each time.

In the case of `O=C(/C=C/c1ccc(C(F)(F)F)cc1)Nc1cccc([S+](=O)([O-])Nc2ccccc2F)c1`, the Potency result in assay [1] and in assay [2] was “inactive” each time.

In the case of `CCc1ccccc1C(=O)N1CCc2cc(-c3nc(NC(=O)Cc4ccc5c(c4)OCO5)sc3C)ccc21`, the Potency result in assay [1] and in assay [2] was “inactive” throughout.

Take `Cc1c(Cl)cccc1S(=O)(=O)Nc1nc(NCCc2ccccc2)nc2c1CN(Cc1ccccc1)CC2`: the Potency entry in assay [1] and in assay [2] was “inactive” each time.

With `O=C1CCc2cc(S(=O)(=O)Nc3ccc4c(c3)OCCO4)ccc2N1`, the Potency entry in assay [1] and in assay [2] was “inactive” in each case.

On to `CCOC(=O)C1CCN(C(=O)CNC(=O)Nc2ccccc2Cl)CC1`, for which the Potency entry in assay [1] and in assay [2] was “inactive” throughout.

Consider `CC(C)(C)c1ccc(-c2nc(SCCCOc3ccccc3)n3[nH]c(=O)cc3n2)cc1`, for which the Potency result in assay [1] and in assay [2] was “inactive” in each case.

For the molecule `CCNC(=O)c1ccc(-c2ccc3ncnc(NCc4ccc(C)o4)c3c2)o1`, the Potency result in assay [1] and in assay [2] was “inactive” each time.

On to `Cc1nnc(-c2cnn(C)c2N)n1CCCn1cccc1`, for which the Potency entry in assay [1] and in assay [2] was “inactive” each time.

For `COc1ccc(C2Nc3ccccc3C(=O)N2Cc2ccco2)cc1CSc1c(C)cccc1C` (centres undefined), the Potency result in assay [1] and in assay [2] was “inactive” throughout.

Consider `Cc1ccc(/C=C/C(=O)Nc2cccc([S+](=O)([O-])Nc3ccccc3F)c2)cc1`, for which the Potency entry in assay [1] and in assay [2] was “inactive” in each case.

Consider `Cc1noc(C)c1-c1ccc2ncnc(NCc3ccccc3C(F)(F)F)c2c1`, for which the Potency entry in assay [1] and in assay [2] was “inactive” throughout.

With `c1ccc(CN(Cc2ccccc2)Cc2nnc(-c3cc4ccccc4[nH]3)o2)cc1`, the Potency result in assay [1] and in assay [2] was “inactive” in each case.

In the case of `CC1CC(=O)NN=C1c1ccc(NCC(C)(C)NCC(O)COc2cc(Cl)ccc2C#N)cc1` (centres undefined), the Potency entry in assay [1] and in assay [2] was “inactive” each time.

Take `NC(=O)C1CCN(c2nccc(-c3ccc(Br)cc3)n2)CC1`: the Potency result in assay [1] and in assay [2] was “inactive” throughout.

Turning to `O=C(Nc1ncc(Cc2ccc(C(F)(F)F)cc2)s1)c1ccc(-c2cccnc2)o1`, the Potency result in assay [1] and in assay [2] was “inactive” throughout.

For `CCCc1ccc(-c2csc(NC(=O)c3ccncc3NS(=O)(=O)c3ccc(C)cc3)n2)cc1`, the Potency entry in assay [1] and in assay [2] was “inactive” in each case.

With `C/C=C/C=C/C=C/C(=O)O[C@@H]1C=C(CO)[C@](O)(CO)[C@@]2(C)CCCC(C)(C)[C@H]12`, the Potency entry in assay [1] and in assay [2] was “inactive” each time.

With `O=C(Nc1ccc(S(=O)(=O)Nc2nccs2)cc1)c1cccnc1`, the Potency entry in assay [1] and in assay [2] was “inactive” each time.

As for `COC(=O)c1c(-c2ccccc2)no[n+]1[O-]`, the Potency entry in assay [1] and in assay [2] was “inactive” throughout.

With `Cc1cccc(-c2ccc(=O)n(CC(=O)NCCc3ccccc3)n2)c1`, the Potency result in assay [1] and in assay [2] was “inactive” throughout.

Regarding `COc1cccc(C(=O)NC2CCN(C#N)CC2)c1`, the Potency entry in assay [1] and in assay [2] was “inactive” in each case.
